Source: PubChem BioAssay
TIM10 inh: growth inhibitors of isogenic TIM10 control yeast, primary screen, counter-screen for tim10-1 yeast inhibitor project, luminescence, uHTS; hit rate 1.4% among 330,000; inhibition, % at 10 µM; S. cerevisiae TIM10 strain growth, BacTiter-Glo luminescence, 24 h;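 active = inhibition of 40% or more at the single tested concentration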;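 also: wild-type TIM10 isogenic control strain grown at permissive 25 °C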
V-ATPase pH: regulators of yeast V-ATPase proton pumping, primary screen, pHLuorin cytosolic pH fluorescence | S. cerevisiae | response, % at 10 µM | hit rate 0.37% among 350,000 | AID 504577, 2011; in the data active = response mostly above about 7.3%, no sharp cut-off; inactive = mostly below about 5.4%; also: actives read high
tim23-1 inh: growth inhibitors of tim23-1 mutant yeast, primary screen, luminescence, uHTS; S. cerevisiae tim23-1 growth, BacTiter-Glo luminescence, 24 h; inhibition, % at 20 µM; hit rate 1.3% among 330,000; AID 463212, 2010;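 active = growth inhibition of the mutant yeast at or above 50%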;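 also: temperature-sensitive mutant grown at 25 °C; plate controls were DMSO-treated mutant yeast for no effect and medium wells lacking yeast for full effect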
PfHsp90 yeast 2: growth inhibition of PfHsp90-expressing yeast, primary screen, antimalarial PfHsp90 inhibitor project, S. cerevisiae, BacTiter-Glo luminescence, single point, set 2. BacTiter-Glo ATP, 48 h; yeast lacking PDR1 and PDR3 efflux regulators. inhibition, % at 9.4 µM. hit rate 0.32% among 310,000. AID 504621, 2011;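 active = every replicate shows inhibition above about 80%, whatever the replicate mean, limit read from the data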;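 also: 0% = DMSO neutral controls and 100% = 20 µM radicicol positive controls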
tim10-1 inh: growth inhibitors of tim10-1 mutant yeast, primary screen, luminescence, uHTS | AID 463190, 2010 | hit rate 2.2% among 330,000 | inhibition, % at 20 µM | S. cerevisiae tim10-1 ts strain growth, BacTiter-Glo, 24 h;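 active = inhibition of at least 40%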;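 also: mutant grown at 25 °C; 0% = DMSO wells with yeast and 100% = wells holding no yeast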
tim10 confirm: growth inhibitors of wild-type TIM10 yeast, confirmation, counter-screen for tim10-1 synthetic lethality project, single concentration, luminescence, S. cerevisiae; shares compounds with TIM10 inh; S. cerevisiae tim10 strain growth, BacTiter-Glo luminescence, 24 h; inhibition, % at 10 µM; hit rate 63% among 4,600; AID 463215, 2010;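 active = inhibition of yeast growth at or above a set limit in either of two replicates at 10 µM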;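 also: this counterscreen used the strain with wild-type TIM10; 0% = yeast with DMSO and 100% = medium wells lacking yeast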
The depositor's hits bear a star; · = no result given. An excerpt weighted towards active compounds, which were near 3.7% of everything screened.

SMILES	TIM10 inh	V-ATPase pH	tim23-1 inh	PfHsp90 yeast 2	tim10-1 inh	tim10 confirm
CCOc1ncccc1C(=O)NCc1ccccc1Cl	4.9	0.7	22.6	10.8	3.9	·
O=C(NC1=NCCS1)c1csc2ccccc12	44.2*	-1.7	28.2	12.1	33.6	28.4
Cc1c([N+](=O)[O-])cc(C(=O)Oc2ccc(Br)cc2C(=S)N2CCCCC2)cc1[N+](=O)[O-]	44.0*	-1.5	21.5	-27.5	33.8	32.1*
CC(=O)c1ccc2c(c1)Nc1ccccc1S2	87.9*	3.2	16.7	6.3	15.6	2.7
Cc1ccc(OC(C)C(=O)Nc2ncc(Cl)cc2Cl)c([N+](=O)[O-])n1 (stereo not given)	-23.3	6.1	24.7	-10.6	-43.1	·
Cc1ccc(/C=N/NC(=O)NN(C)c2ncc(C(F)(F)F)cc2Cl)cc1	40.9*	-0.3	18.6	·	28.7	44.7*
Cc1nn(C)c(C)c1NS(=O)(=O)c1ccc(Cl)s1	3.0	4.9	3.1	13.7	-10.5	·
CCc1nnc(NC(=O)COc2ccccc2[N+](=O)[O-])s1	40.1*	-1.0	12.9	-4.0	6.7	-2.8
CCN(CC(=O)NCc1ccc(Cl)cc1)C(=O)c1cc(OC)cc(OC)c1	-1.3	-0.3	10.8	3.4	15.1	·
CCCC(=O)Nc1ccccc1Sc1ncnc2scc(-c3ccccc3)c12	46.6*	1.9	47.0	-20.4	27.8	50.8*
O=C(NCC(=O)N1CCN(Cc2ccc3c(c2)OCO3)CC1)c1ccccc1F	96.8*	-0.7	11.2	11.1	-13.9	-11.4
Cc1cc(C)n(C(C)CC(=O)N2CCc3ccccc32)n1 (stereo not given)	5.9	-2.7	2.2	-19.6	3.6	·
COc1cccc(N2CCN(C3CC(=O)N(c4ccc(C)c(Cl)c4)C3=O)CC2)c1 (stereo not given)	20.3	1.3	7.4	-4.4	34.8	·
CN1Cc2c(N3CCOCC3)nc3sc(C#N)c(N)c3c2CC1(C)C	-8.0	3.2	-12.5	1.4	-18.6	·
CC1CCCCN1Cc1c(O)ccc2c(=O)c(-c3nc4ccccc4s3)c(N)oc12 (stereo not given)	41.7*	1.4	46.1	-9.9	22.5	25.1
NS(=O)(=O)c1ccc(CCNC(=O)CCC(=O)c2cccs2)cc1	1.6	4.2	0.7	-39.1	-9.9	·
Cc1ccnc(NCc2ccc(Cl)cc2)c1	5.2	2.9	-2.9	-4.1	-3.4	·
Cc1ccc(N2C(=O)c3cccc4c([N+](=O)[O-])ccc(c34)C2=O)c2cccnc12	-21.5	-58.2	6.2	-34.0	9.5	·
Cc1ccnc(NC(=O)c2ccc(C(=O)c3ccccc3)cc2)c1	-4.4	0.7	27.2	12.4	8.9	·
Cc1ccc2cc(CCNC(=O)c3cc4ccccc4o3)c(=O)[nH]c2c1C	57.8*	-2.9	37.8	-22.4	-0.9	32.0*
CCCCNC(=O)CC(C(=O)N1CCc2ccccc21)n1ccnc1 (stereo not given)	1.6	3.1	10.2	·	1.8	·
Cc1cccc(NC(=O)C(C)Sc2ncnc3sccc23)c1 (stereo not given)	·	-1.1	·	·	·	·
CCc1ccc(S(=O)(=O)Nc2ccc(-c3nc4cccnc4s3)cc2)s1	1.1	-2.7	18.4	-5.8	11.9	·
CSC1=NC(=O)/C(=C/c2ccc(SC)cc2)S1	48.8*	-1.6	23.8	·	24.0	20.8
Cc1ccc(S(=O)(=O)NC2CC3CCC2C3)cc1 (stereo not given)	-122.8	-4.2	2.8	·	-60.2	·
SMILES	TIM10 inh	V-ATPase pH	tim23-1 inh	PfHsp90 yeast 2	tim10-1 inh	tim10 confirm
O=C1CCCN1CCC(=O)N1CCCC(CO)(Cc2ccccc2)C1 (stereo not given)	1.0	-0.6	-10.4	15.5	-12.5	·
CCOc1ccc(NC(=S)Nc2cc(OC)c(Cl)cc2OC)cc1	40.3*	-3.2	30.1	-3.6	35.5	5.0
Oc1ccc(Cl)cc1CNc1ccc(Br)cn1	46.9*	9.5	30.8	·	33.5	22.7
CC1(C(=O)N2CC3(CC(c4cccc(NC(=O)CC(c5ccccc5)c5ccccc5)c4)=NO3)C[C@@H]2C(N)=O)CC1 (stereo not given in full)	95.6*	-0.7	21.5	-19.2	-1.0	-20.0
Cc1[nH]c2ccccc2c1CCNC(=O)c1c(N)no[n+]1[O-]	10.2	3.7	-21.3	3.5	-11.9	·
CC1=C(C(=O)O)CC(S(=O)(=O)O)C1(C)C (stereo not given)	·	1.8	·	-2.0	·	·
Cc1ccc(OCCNC(=O)c2cccc(S(=O)(=O)NCc3ccccc3)c2)cc1	58.6*	9.6	6.7	·	8.8	-4.5
C=CCNC(=O)C12CCC(C)(C(=O)[C@H]1Br)C2(C)C (stereo not given in full)	42.4*	-2.8	11.9	11.3	12.1	-20.2
O=C1c2ccccc2C(=O)C1c1nccc2ccccc12	49.4*	3.7	20.7	11.7	6.0	46.6*
COc1ccc(/C=C2/CCc3ccccc3C2=O)cc1OC	21.0	0.1	40.5	-34.2	16.8	·
CC1=NN(/C(=N\c2nnc(C)s2)Nc2ccc(C(C)(C)C)cc2)[C@H](c2ccc(C)cc2)S1	52.4*	1.9	49.5	48.6	34.1	15.5
N#Cc1ccc(-c2nc3ccccc3c(=O)n2O)cc1	2.0	-3.3	40.3	20.4	17.3	·
COc1ccc(-c2cccc(NC(=O)c3ccco3)c2)nn1	2.0	-0.8	16.2	-18.5	-5.6	·
COc1ccc([C@H]2C[C@@H](n3cc(-c4ccc(F)cc4)nn3)[C@H](O)CN2C(=O)c2cccs2)cc1	·	-0.1	·	·	·	·
COc1ccccc1-n1cnc2c(c1=O)c1nc3ccccc3nc1n2-c1ccc(C)cc1	46.2*	-2.7	33.5	-11.0	39.1	20.8
COC(=O)[C@@]1(Cc2ccc(OC)cc2)[C@@H]2C(=CC(=O)[C@H]2CC(=O)C(=O)N(C)C)CN1C(=O)c1ccccc1	0.2	·	-9.7	·	21.7	·
CCN(CC)c1ccc(/C=N/NC(=S)NCc2ccccc2)c(O)c1	40.9*	0.4	27.9	0.9	23.2	-31.8
CCOC(=O)N1CCN(C(=O)CN(C2CCCCC2)S(=O)(=O)c2c(C)cc(C)cc2C)CC1	40.8*	0.9	41.7	·	23.7	27.7
COc1ccc(OC)c2[nH]c(=O)c(CCNC(=O)c3ccc(Br)o3)cc12	47.2*	3.1	17.8	2.2	24.6	12.2
CC(CC(=O)Nc1ccc(Cl)c([N+](=O)[O-])c1)c1ccccc1 (stereo not given)	42.3*	-3.4	34.8	-11.7	37.6	-13.9
Cc1cc(C)n(-c2nc(NCCN(C)C)c3c4c(sc3n2)COC(C)(C)C4)n1	-0.1	-0.1	10.5	·	-14.5	·
